Compound activity (PubChem BioAssay)
Abeta yeast res – compounds reversing amyloid beta toxicity in yeast. yeast expressing A-beta42, growth rescue, OD600, 48 h; response scale: 0% DMSO, 100% iron-clioquinol control. Potency, µM (doses to about 46.1 µM), most hits filed as activators. 410,000 compounds, 0.063% hits. AID 1347071; also: nearly all actives have a fitted effect of over 55% in size
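Yeast growth medium received pinned compounds, then yeast cells expressing toxic A-beta were added; plates incubated at 30 C for 48 hr. Growth read as absorbance at 600 nm, normalized to DMSO and equimolar FeCl3 plus clioquinol controls.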
TDP43 rescue – rescues yeast growth from TDP-43 toxicity; TDP-43 expressing yeast growth rescue, BacTiter-Glo, 24 h; Potency, µM (top dose mostly 46.1 µM), hits mostly activators; 410,000 compounds, 1.8% hits; AID 652104; also: nearly all actives have a fitted effect of over 50% in size
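Luminescence from BacTiter-Glo reports growth of TDP-43-expressing yeast after 24 hr at 30 deg C with compound. Cells were raffinose-pregrown to mid-log, then seeded in galactose medium at OD600=0.02.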
aSyn yeast inh – alpha-synuclein toxicity inhibition in yeast. Potency, µM (series often up to 46.1 µM), hits mostly activators. 370,000 compounds, 0.14% hits. Yeast expressing alpha-synuclein, growth rescue, BacTiter-Glo, 24 h; also: nearly all actives have a fitted effect of over 65% in size
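Screening used galactose-induced yeast with toxic alpha-synuclein levels, exposed to compound for 24 hr at 30 deg C. Cell growth, read with BacTiter-Glo luminescence, gave the measured signal.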
FUS yeast rescue – FUS proteinopathy suppression in yeast; Potency, µM (top dose mostly 76.6 µM), usual class: activators; S. cerevisiae FUS-expressing, growth rescue, OD600, 24 h; 390,000 compounds, 0.24% hits; also: nearly all actives have a fitted effect of over 55% in size
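Absorbance at 600 nm, taken 24hr after compound addition, measured rescue of FUS-yeast growth at 30C. Induction used 2% galactose with seeding at OD 0.005. Controls: CP55940 from 92uM final, DMSO only.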
A number is an active result; n = inactive; u = inconclusive; x = no result shown; [ ] = another dose, or the depositor's remark. This is a sample that favours compounds with a hit; in the whole collection about 2.1% have one here. Calls follow the shape of the dose curve; as a rule, active = well fitted curve in the direction sought with a large enough effect; inconclusive = small, poorly fitted or top-dose-only effect, or another doubt; inactive = no such curve, though single readings can be large; an effect the other way counts as inactive or inconclusive.

SMILES	Abeta yeast res	TDP43 rescue	aSyn yeast inh	FUS yeast rescue
CCOc1ccc(C(=O)CCC(=O)Nc2ccccc2C)cc1	n	u	n	n
COc1ccc(NC(=O)COC(=O)CCCN2C(=O)c3ccccc3C2=O)cc1Cl	n	35.5µM	n	x
Cc1cc(NC(=O)COc2ccc(Cl)cc2Cl)n(-c2ccccc2)n1	n	n	n	n
CC(C)Cn1c(-c2csc3ccccc23)n[nH]c1=S	n	n	n	x
CSc1ccccc1NC(=S)NC1CCCC1	u	n	n	n
COc1ccccc1CNc1nc2cc(-c3ccc(OC)c(OC)c3)sc2c(=O)n1C	n	u	n	u
Cc1cccc(CN2C(=O)[C@@H]3Cc4c([nH]c5ccccc45)C(C)(C)N3C2=O)c1	7.9µM	x	x	n
CN(C(=O)COc1ccc(Cl)cc1Br)C1CCCCC1	n	17.8µM	n	n
CCOc1ccc2nc(N(Cc3cccnc3)C(=O)c3cccs3)sc2c1	n	14µM	x	n
Cc1ccc(Cc2nc3ccccc3nc2SCC(=O)N2CCCc3ccccc32)cc1	n	n	x	n
CCOc1ccc(C(C)NC(=S)NCc2ccc(F)cc2)cc1 (stereo unspecified)	u	u	n	n
N#Cc1ccccc1CSc1nnc(-c2ccncc2)o1	n	n	n	u
CC(NCCN(C)C)C1CCC2C3CCc4cc(O)ccc4C3CCC12C (stereo unspecified)	n	0.316µM	n	x
CCOC(=O)Cn1nnnc1CN1CCN(c2ccc(OC)cc2)CC1	n	n	n	n
CCNC(=O)c1ccc2c(c1)sc1nc(-c3cccc(OC)c3)cn12	n	16µM	x	n
COc1ccc(Br)c(C(=O)N2CCN(S(=O)(=O)/C=C/c3ccccc3)CC2)c1	n	13µM	n	n
CN1/C(=C/C(=O)CSc2ccccc2C(=O)O)C(C)(C)c2ccccc21	u	20µM	n	n
COc1ccc(N2CCN(C(=O)CSc3nnc4c(C)cc5ccc(C)c(C)c5n34)CC2)cc1	n	14µM	n	u
Clc1ccc(-c2cc3ccccc3[nH]2)cc1	n	10µM	n	n
COc1cc(NC(=O)N2c3ccccc3Sc3ccccc32)c(C(=O)O)cc1OC	n	u	n	n
CC1=[N+](C)c2c(ccc3cccnc23)C1(C)C	n	n	n	n
NC(=O)[C@@H]1CC2(CC(c3cccc(NC(=O)COc4ccc(Cl)cc4)c3)=NO2)CN1C(=O)c1ccccc1 (stereo partly specified)	n	n	n	n
Cc1cc(NS(=O)(=O)c2ccc(C(C)C)cc2)no1	u	14µM	n	n
O=C(NCCc1ccccc1)c1ccc(-c2ccc(F)cc2)o1	n	20µM	n	n
CCCC(=O)Nc1ccc2oc(=O)ccc2c1	n	n	n	n
SMILES	Abeta yeast res	TDP43 rescue	aSyn yeast inh	FUS yeast rescue
CC1CCCCC1n1c(-c2cccnc2)n[nH]c1=S (stereo unspecified)	n	n	n	n
COc1ccc(/C(N)=N/OC(=O)CN(C)S(=O)(=O)c2ccccc2)cc1	n	13µM	n	n
COc1ccc(NC(=O)N(C)C[C@H]2Oc3c(NC(=O)c4nc5ccccc5s4)cccc3C(=O)N([C@@H](C)CO)C[C@H]2C)cc1	n	n	n	16µM
CCCN(CCC)CCNC(=O)c1cc2c(=O)n(C)c3ccccc3c2n1C	n	n	11.2µM	n
O=[N+]([O-])c1cc([N+](=O)[O-])c2cccnc2c1Oc1ccccc1O	n	2µM	n	x
Cc1cccc(N2CCN(C(=O)C3CCN(C(=O)c4cc5sccc5n4C)CC3)CC2)c1C	u	35µM	x	u
O=C(Nc1ccc(Cl)c(Cl)c1)c1cccnc1	n	18µM	n	n
O=C(C1=C[C@@H]2[C@H]3C(=O)N(c4cccc(Cl)c4)C(=O)[C@H]3[C@@H](C(=O)c3ccc(Cl)cc3)N2C=C1)c1ccccc1	n	n[0.397 µM]	n	n
CCCOc1ccc(C2(C(=O)O)CCCC2)cc1	n	13µM	n	n
COc1ccc(CC(=O)O/N=C(\N)c2ccc(OC)cc2)cc1	n	18µM	n	n
CN(C)S(=O)(=O)c1cccc(C(=O)NCc2ccco2)c1	n	n	n	n
CC(C)N(Cc1nccn1C)C(=O)c1cc(COc2cccc(C(F)(F)F)c2)on1	n	n	n	n
CC(Oc1ccccc1)C(=O)Nc1ccc(OCc2cc(=O)n3ccsc3n2)cc1 (stereo unspecified)	n	16µM	x	n
CCOc1ccc(CC(=O)N2CCN=C2SCc2ccc([N+](=O)[O-])cc2)cc1	n	u	n	n
